# CYP2C19 inh = inhibitors of human CYP2C19; 96,000 tested, 21% active; CYP2C19 Supersomes, luciferin-H EGE luminescence, 30 min; inhibition, % at 5 µM; P33261;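 active = CYP2C19 inhibition above a set limit at 5 µM in the primary screen, cut at about 50% in these data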;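 note: plate controls were negative control wells for no effect and 2.5 mM tranylcypromine positive control for full effect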
# CYP2C9 activ = CYP2C9 (human) activation. recombinant CYP2C9, luciferin-H conversion, luminescence; active compounds read high; factor 1 = untreated enzyme, 0 = blocked. activation factor at 5 µM. 96,000 tested, 1.4% active. P11712;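 active = activation factor of 2 or more for CYP2C9 at a 5 µM dose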;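 note: 0 = sulfaphenazole-blocked wells and 1 = vehicle-only wells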
# CYP2C19 act = cytochrome P450 2C19 (human) activation. AID 1025. P33261. activation factor at 5 µM. 96,000 tested, under 10 active. recombinant CYP2C19, luciferin-H EGE luminescence; active compounds read high; 0 = fully inhibited enzyme, 1 = untreated enzyme;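 active = activation factor of at least 2 at 5 µM in the primary screen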;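 note: 0 = wells with 2.5 mM tranylcypromine and 1 = vehicle-only wells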
# CYP2C9 inhib = human CYP2C9 inhibition | CYP2C9 Supersomes, luciferin-H conversion, luminescence | inhibition, % at 5 µM | P11712 | 96,000 tested, 20% active | AID 777;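 active = blocking of liver enzyme CYP2C9 beyond about 50% at 5 µM, limit read from the data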
# Cav3 T inh = inhibitors of human Cav3.2 T-type calcium channel; O95180; Cav3.2-expressing cells, Fluo-4 calcium fluorescence FDSS; active compounds read low; B-score at 10 µM; 100,000 tested, 4% active; AID 449739;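 active = single-dose well whose peak fluorescence ratio is a statistical outlier from its plate by either plate-standardised score or position-corrected B-score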
# Target sequence (O95180 whole entry, looked up): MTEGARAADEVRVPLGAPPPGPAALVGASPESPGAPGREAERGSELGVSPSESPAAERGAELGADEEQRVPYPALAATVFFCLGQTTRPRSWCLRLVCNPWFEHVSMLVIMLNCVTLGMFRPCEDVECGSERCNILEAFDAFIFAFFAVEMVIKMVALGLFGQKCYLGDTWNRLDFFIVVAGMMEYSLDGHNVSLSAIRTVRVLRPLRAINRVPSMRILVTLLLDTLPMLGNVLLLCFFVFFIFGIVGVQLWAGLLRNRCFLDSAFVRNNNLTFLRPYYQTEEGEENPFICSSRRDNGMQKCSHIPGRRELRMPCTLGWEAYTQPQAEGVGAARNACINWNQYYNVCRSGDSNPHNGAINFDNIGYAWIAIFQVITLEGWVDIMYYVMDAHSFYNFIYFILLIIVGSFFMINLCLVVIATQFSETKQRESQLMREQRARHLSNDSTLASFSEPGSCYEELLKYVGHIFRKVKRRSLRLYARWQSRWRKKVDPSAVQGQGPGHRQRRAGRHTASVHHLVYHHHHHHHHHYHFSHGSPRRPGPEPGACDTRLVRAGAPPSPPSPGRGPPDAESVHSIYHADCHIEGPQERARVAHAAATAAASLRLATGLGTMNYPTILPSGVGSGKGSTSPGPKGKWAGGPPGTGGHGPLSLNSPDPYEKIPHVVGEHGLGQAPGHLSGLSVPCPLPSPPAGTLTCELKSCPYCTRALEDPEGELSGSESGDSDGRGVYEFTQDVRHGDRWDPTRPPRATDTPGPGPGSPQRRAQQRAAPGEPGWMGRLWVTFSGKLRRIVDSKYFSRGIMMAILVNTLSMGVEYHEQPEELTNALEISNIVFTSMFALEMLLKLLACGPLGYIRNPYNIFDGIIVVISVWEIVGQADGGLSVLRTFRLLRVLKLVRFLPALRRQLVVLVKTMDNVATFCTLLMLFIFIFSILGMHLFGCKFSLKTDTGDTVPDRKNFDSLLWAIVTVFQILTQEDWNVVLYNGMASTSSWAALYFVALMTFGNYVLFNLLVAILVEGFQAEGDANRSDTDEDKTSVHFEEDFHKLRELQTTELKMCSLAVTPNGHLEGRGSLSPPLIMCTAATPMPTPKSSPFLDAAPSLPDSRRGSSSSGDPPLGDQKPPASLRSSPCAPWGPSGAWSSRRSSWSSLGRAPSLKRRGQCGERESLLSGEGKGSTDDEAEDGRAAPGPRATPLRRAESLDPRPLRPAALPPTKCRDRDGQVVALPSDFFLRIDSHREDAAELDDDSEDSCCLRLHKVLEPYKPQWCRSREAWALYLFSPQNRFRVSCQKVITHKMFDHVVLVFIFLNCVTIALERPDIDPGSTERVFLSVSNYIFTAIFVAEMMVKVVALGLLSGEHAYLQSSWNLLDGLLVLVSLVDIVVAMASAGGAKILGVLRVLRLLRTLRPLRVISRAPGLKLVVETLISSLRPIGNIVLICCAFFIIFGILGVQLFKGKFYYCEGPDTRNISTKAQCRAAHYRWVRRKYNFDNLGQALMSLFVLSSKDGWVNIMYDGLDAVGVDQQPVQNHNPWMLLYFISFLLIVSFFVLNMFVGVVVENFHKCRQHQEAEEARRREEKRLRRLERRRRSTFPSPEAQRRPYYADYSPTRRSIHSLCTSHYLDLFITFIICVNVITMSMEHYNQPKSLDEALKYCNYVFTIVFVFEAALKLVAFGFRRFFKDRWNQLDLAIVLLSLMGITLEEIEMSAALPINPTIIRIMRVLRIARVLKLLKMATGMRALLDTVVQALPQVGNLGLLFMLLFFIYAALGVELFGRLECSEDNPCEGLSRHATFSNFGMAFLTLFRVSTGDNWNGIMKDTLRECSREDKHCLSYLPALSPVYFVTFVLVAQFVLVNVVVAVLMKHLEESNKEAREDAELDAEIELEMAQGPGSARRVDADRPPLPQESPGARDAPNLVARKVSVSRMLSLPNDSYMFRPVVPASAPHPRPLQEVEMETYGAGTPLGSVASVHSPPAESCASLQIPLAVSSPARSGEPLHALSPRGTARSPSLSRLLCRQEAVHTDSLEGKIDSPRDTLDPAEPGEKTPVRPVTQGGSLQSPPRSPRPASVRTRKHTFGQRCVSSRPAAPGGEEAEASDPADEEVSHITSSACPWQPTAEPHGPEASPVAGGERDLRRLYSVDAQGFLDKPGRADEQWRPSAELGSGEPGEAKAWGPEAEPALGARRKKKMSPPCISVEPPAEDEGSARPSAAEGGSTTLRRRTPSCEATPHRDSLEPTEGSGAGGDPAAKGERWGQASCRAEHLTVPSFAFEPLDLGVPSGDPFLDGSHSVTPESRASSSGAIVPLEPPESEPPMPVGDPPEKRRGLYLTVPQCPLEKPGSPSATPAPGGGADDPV
# * = called active by the depositor; x = no result shown. This is a sample that favours compounds with a hit; in the whole collection about 27% have one here.
SMILES,CYP2C19 inh,CYP2C9 activ,CYP2C19 act,CYP2C9 inhib,Cav3 T inh
Cc1noc(C)c1S(=O)(=O)N1CCCC(C(=O)NCc2ccccn2)C1 (centres undefined),-1.3,1,1,-0.4,1.52
CC(C)C(C)(C#N)NC(=O)CSc1ncnc2sc(-c3ccccc3)cc12 (centres undefined),96.4*,0.2,0,83.2*,-0.342
O=C(NCCCN1CCC(Cc2ccccc2)CC1)C1CC(=O)N(C2CCCCCC2)C1 (centres undefined),20.6,0.6,0.8,43.5,-0.00181
Cc1ccc(CNC(=O)C23CN(Cc4ccccc4)CC2C(c2cccc([N+](=O)[O-])c2)=NO3)cc1 (centres undefined),88.2*,0.4,0.1,60.7*,-2.61
O=C(CCNS(=O)(=O)c1ccccc1F)NCc1ccc2c(c1)OCO2,70.0*,0.7,0.3,28.3,0.942
O=C(Nc1ccccc1N1CCCCC1)c1cccs1,29.1,0.8,0.7,16.5,-2.47
CNC(=O)c1sccc1S(=O)(=O)Cc1c(Cl)cccc1Cl,87.3*,0.5,0.1,53.7*,0.00881
COc1ccc(OCC(=O)N2CCN(c3nnc(-c4ccccc4)c4ccccc34)CC2)cc1,50.0*,0.6,0.5,42.6,-5.84*
Cn1cccc1/C=N/n1cnnc1,0.3,1,1,0.3,0.803
C#CCOCCOCCOCCNc1nc(N2CCN(C(=O)C(Cc3ccc(O)cc3)n3cc(C(N)CC(C)C)nn3)CC2)nc(N2CCN(C(=O)C(Cc3cc4ccccc4[nH]3)n3cc(C(N)Cc4ccc(O)cc4)nn3)CC2)n1 (centres undefined),x,x,x,x,0.877
CCOC(=O)c1sc(NC(=O)CSc2nc(C)cc(-c3ccccc3)n2)c(C#N)c1C,10.2,0.5,0.9,45.9,0.702
Cc1cc(C)n(C(=O)CCNC(=O)c2ccccc2Br)n1,4.2,2.1*,1,-112.4,0.00942
O=C(CSc1nnc(Cn2nnc3ccccc32)o1)Nc1ccc(Cl)cc1,x,x,x,x,0.0544
COC(=O)C1=C(N)Oc2cc(C)n(C)c(=O)c2C1c1ccc(Cl)cc1 (centres undefined),-5.5,1.3,1.1,-25.1,-0.899
CCCNc1nc(C)cc(-c2cc(-c3ccc(Cl)cc3)on2)n1,x,x,x,x,-0.179
Cc1oncc1C(=O)NC(C)C,8.2,0.8,0.9,17.8,0.315
O=C(O)CSCC(=O)c1ccccc1,-0.6,0.9,1,8.7,0.465
Cc1ccc(C(=O)O)cc1S(=O)(=O)N1CCOCC1,4.0,1.2,1,-15.6,0.105
COC(=O)c1ccc(NC(=O)CN2C(=O)CNC2=O)cc1,-7.9,0.9,1.1,13.3,-0.343
CC(=O)CCn1c(=O)n(CCC(C)=O)c(=O)n(CCC(C)=O)c1=O,x,x,x,x,0.494
COc1ccc(NC(=O)c2ccco2)c(NC(=O)Cc2cccs2)c1,40.3,0.6,0.6,40.7,0.318
CC1(C)CCCN(C(=O)N2c3ccccc3Sc3ccccc32)C1,16.4,0.9,0.8,6.9,-1.31
Cc1nnc(SCC(=O)N2CCN(Cc3ccccc3)CC2)s1,89.4*,0.8,0.1,19.3,0.895
Nc1c(-c2cccc(Cl)c2)cnn1-c1cccc(C(F)(F)F)c1,23.5,1.3,0.8,-25.4,-1.64
Cc1cc(NC(=O)CS(=O)(=O)c2cn(Cc3ccc(F)cc3)c3ccccc23)no1,18.1,0.5,0.8,47.6,-0.183
SMILES,CYP2C19 inh,CYP2C9 activ,CYP2C19 act,CYP2C9 inhib,Cav3 T inh
Cc1ccc(S(=O)(=O)c2c(N)n(Cc3ccco3)c3nc4ccccc4nc23)cc1C,54.5*,0.4,0.5,64.9*,-2.75
COc1ccc(SCC(=O)c2cc(C)c(OC(=S)N(C)C)c(C)c2)cc1,87.2*,0.6,0.1,44.9,-4.54*
Cc1cc(C)nc(NC(=O)C(c2ccccc2)c2ccccc2)n1,20.7,0.3,0.8,70.7*,-0.188
COc1ccccc1C(=O)Nc1ccc2c(c1)OCCO2,11.4,2.1*,0.9,-108.2,-0.76
COc1ccc(C(c2nnnn2Cc2cccs2)N2CCN(c3ccc(F)cc3)CC2)cc1OC (centres undefined),18.8,0.6,0.8,35.3,-2.42
COc1ccc2[nH]c(=O)c(CN(CCc3cccc(C)c3)C(C)=O)cc2c1,85.6*,0.4,0.1,63.0*,0.223
Cn1c(SCC(=O)c2ccc(F)cc2)nnc1-c1ccccc1N,75.4*,1,0.2,-0.2,0.777
CCOC(=O)C(NC(C)=O)C(OC(C)=O)c1cccc(N(CCO)CCO)c1 (centres undefined),-2.4,1,1,0.2,-0.0235
Nn1c(SCC(=O)N2CCOCC2)nnc1-c1ccccc1Cl,-5.1,1,1.1,0.5,0.907
COc1ccc(-n2cnnc2SCc2ncc(-c3ccccc3)o2)cc1,66.0*,0.8,0.3,20.0,-1.9
Cc1ccc(S(=O)(=O)N2CCN(C)CC2)c(C)c1N(C)S(=O)(=O)c1ccc(Cl)cc1,67.1*,0.5,0.3,46.7,0.695
COc1ccc(NC(=O)C(=O)NCc2ccncc2)c(OC)c1,57.4*,0.3,0.4,70.2*,0.823
Cn1c(=O)oc2cc(S(=O)(=O)N3CCCC(C(=O)N4CCc5ccccc5C4)C3)ccc21 (centres undefined),91.4*,0.5,0.1,47.6,0.818
CCn1c(/N=C/c2c[nH]c3ccccc23)nc2ccccc21,60.9*,0.1,0.4,90.2*,-0.914
COc1ccc(N2CCN(C(=O)CCNS(=O)(=O)c3ccc(Br)s3)CC2)cc1,80.0*,0.1,0.2,90.8*,-3.64
COc1ccc2nc(NC(=O)C3CCCN(S(=O)(=O)c4cccc5nonc45)C3)sc2c1 (centres undefined),x,x,x,x,-0.00253
COc1cc(C2CC(=O)c3cnc(N4CCN(Cc5ccccc5)CC4)nc3C2)cc(OC)c1OC (centres undefined),83.7*,0,0.2,96.7*,-3.47
OCCN1CCN(CC(O)COc2ccc3ccccc3c2)CC1 (centres undefined),-12.6,1.3,1.1,-27.9,-1.18
COC(C[C@@H]1O[C@@H]1[C@@H](O)COCc1ccccc1)OC,x,x,x,x,-2.93
CN1CCN(C(=O)C2=C[C@H](c3ccc(C(F)(F)F)cc3)C[C@H](OCc3ccc(CO)cc3)O2)CC1,x,x,x,x,0.831
Cn1c(CSc2nc3ccccc3s2)nnc1SCC(=O)NCc1cccnc1,x,x,x,x,0.179
O=C(Cc1csc(Nc2nc(=S)[nH]c3ccccc23)n1)NCc1cccc(Cl)c1,31.3,0.2,0.7,82.8*,x
Cc1cc(Br)c2[nH]c3c(c2c1)CCCC3=O,12.9,1.4,0.9,-35.3,-0.522
COc1ccc2nc(NC(=O)C3CCCN3S(=O)(=O)c3ccc(C)cc3)sc2c1 (centres undefined),67.9*,0.7,0.3,27.6,-3.69*
O=c1cc(C23CC4CC(CC(C4)C2)C3)[nH][nH]1,-21.2,0.4,1.2,56.1*,-0.0489
COc1ccc2c(c1)c(=O)oc1cc3oc(C)c(C)c3cc12,69.5*,0.8,0.3,18.4,x
COCC(=O)Nc1ccccc1NC(C)=O,1.5,1,1,-2.7,-0.783
CCOC(=O)N1CCN(C(=O)CS(=O)(=O)c2cn(Cc3ccc(F)cc3)c3ccccc23)CC1,x,x,x,x,-0.242
O=C(COC(=O)c1ccccc1)Nc1ccccc1N1CCOCC1,x,x,x,x,0.754
Cc1cc2oc(=O)c3c(c2cc1OCc1nn[nH]n1)CCCC3,13.4,0.6,0.9,38.5,0.855

# Screens: PubChem BioAssay, several laboratories
